Assay results: PubChem BioAssay AID2551 (National Center for Advancing Translational Sciences (NCATS), 2010)
Where “and” joins values, the source holds several entries; their conditions need not be identical. Identical values can stand only once. The campaign covered roughly 310,000 compounds. About 17,000 (5.5%) were called active. Another 11% or so got no clear call; they are omitted. Calls come from the whole dose curve; as a rule, active = well fitted inhibition curve with a large enough effect; inconclusive = small, poorly fitted or top-dose-only effect, or effect the other way; inactive = no such curve, though single readings can be large or run the other way. The sample as a whole holds a higher share of actives than the screen did. Some compounds were tested as several samples or in several runs, with calls that do not always agree.

target: Nuclear receptor ROR-gamma (Mus musculus) (UniProt P51450); test: qHTS for inhibitors of ROR gamma transcriptional activity; details: Drosophila S2 Gal4-RORgamma UAS-luciferase reporter, 20 h; series mostly up to 53.6 µM; activity change, negative = inhibition: at the top concentration; note: nearly all actives have a fitted effect of over 60% in size
Excerpt: NIH Molecular Libraries Probe Production Network [MLPCN] NIH Chemical Genomics Center [NCGC] MLPCN Grant: R03 DA026211-01 Assay Provider: Dan Littman, New York University Assay Overview: The retinoic acid-related orphan receptor (ROR) gamma is a transcription factor that has a central role in the differentiation of Th17 cells, a subset of T helper cells that secrete the inflammatory cytokines IL-17, IL-17F, and IL-22. Th17 cells have been implicated in graft versus host disease, autoimmune disease and asthma. ROR gamma is induced in naive T helper cells in the presence of TGF-beta combined with IL-6, IL-21, or IL-23, and thereafter directs the expression of the Th17 lineage cytokines. To study the mechanism of action of ROR gamma, an insect cell-based assay was screened. This Drosophila Schneider cell line was stably transfected with two vectors: a gene expressing a fusion of the Gal4 DNA binding domain and ROR gamma transactivation domain under the control of the metallothionine promoter and a Photinus luciferase reporter regulated by the Gal4 binding site enhancer, UAS. […] Small molecule inhibitors of ROR gamma activity are detected by a decrease in luciferase reporter activity.
Assay Protocol Summary: For screening, 600 cells in 4 uL/well were dispensed into white solid 1536-well plates (Grenier) using a solenoid-based dispenser. Following transfer of 23 nL compound or DMSO vehicle by a pin tool, the plates were incubated 1 hr at ambient temperature, and 1 uL/well copper sulfate (700 uM final concentration) was added. The plates were centrifuged 15 s at 1000 RPM and incubated 20 hr at ambient temperature. After addition of 1.5 uL Photinus luciferase detection reagent, the plates were incubated 10 min at ambient temperature and then read by an ViewLux (Perkin Elmer) to detect luminescence. Keywords: NIH Roadmap, MLPCN, MLI, MLSMR, qHTS, NCGC, qHTS, nuclear hormone receptor, retinoic acid-related orphan receptor, ROR gamma
% is set by controls: 0 for no effect and ±100 for the full control effect; potency is the fitted concentration of half-maximal effect.

Chain of Nuclear receptor ROR-gamma (Mus musculus) (P51450 whole entry, looked up, the tested form may be a part): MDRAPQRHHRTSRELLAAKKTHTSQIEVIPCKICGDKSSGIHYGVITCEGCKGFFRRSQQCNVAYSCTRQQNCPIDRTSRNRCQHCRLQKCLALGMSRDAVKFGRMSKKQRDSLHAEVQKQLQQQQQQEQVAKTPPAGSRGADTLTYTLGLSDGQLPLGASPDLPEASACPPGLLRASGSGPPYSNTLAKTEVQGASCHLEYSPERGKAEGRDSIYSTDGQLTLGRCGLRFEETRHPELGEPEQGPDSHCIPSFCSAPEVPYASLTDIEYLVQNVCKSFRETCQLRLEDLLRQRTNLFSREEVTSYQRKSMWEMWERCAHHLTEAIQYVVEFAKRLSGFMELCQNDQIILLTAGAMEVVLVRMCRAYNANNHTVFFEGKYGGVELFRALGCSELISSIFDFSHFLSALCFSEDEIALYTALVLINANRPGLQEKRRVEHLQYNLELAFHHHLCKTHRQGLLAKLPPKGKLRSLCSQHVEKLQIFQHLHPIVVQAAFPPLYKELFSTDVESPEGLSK

Row | SMILES | activity change, negative = inhibition | Potency
1 | S=C1NC(c2ccccc2)=NCN1c1ccc(Br)cc1 |  | 8.91 µM (active)
2 | Cc1ccc2oc(C(=O)N3CCN(C)C[C@@H]3C(C)C)c(C)c2c1 | -0.958% (inactive) | 
3 | O=C(CNC(=O)c1ccc(Br)o1)Nc1ccccc1 | -27.4% (inactive) | 
4 | COc1ccc(CNC(=O)CN(c2ccc(OC)c(Cl)c2)S(=O)(=O)c2ccc(C)cc2)cc1 | -9.62% (inactive) | 
5 | CC(NCC(=O)Nc1cc(Cl)cc(Cl)c1)c1ccccc1 (configuration not stated) | -2.11% (inactive) | 
6 | CC(=O)N1CCc2cc(S(=O)(=O)NC3CCCCC3)ccc21 | 2.62% (inactive) | 
7 | CN(CC(=O)Nc1ccccc1F)CC(=O)Nc1ccccc1Br | -44.8% (inactive) | 
8 | Cc1ccc(-c2noc(C3CCCN(C(=O)c4cccc(Cl)c4)C3)n2)o1 (configuration not stated) | -1.35% (inactive) | 
9 | Cc1ccc(O)c(/C=N/NC(=O)COc2ccc3c(C)cc(=O)oc3c2)c1 |  | 2.51 µM (active)
10 | CC1(C)C(C=C(Cl)Cl)C1C(=O)NC(O)C(=O)c1ccccc1 (configuration not stated) | 2.63% (inactive) | 
11 | CN(Cc1ccc2nsnc2c1)Cc1nc(Cc2cccc(F)c2)no1 | 5.49% (inactive) | 
12 | Cc1ccc2cc(/C=N/Nc3ccc(C(=O)O)cc3)c(Cl)nc2c1 | -43.4% (inactive) | 
13 | O=C(N/N=C/C=C/c1ccccc1)C1CC1(c1ccccc1)c1ccccc1 (configuration not stated) |  | 8.91 µM (active)
14 | CCOC(=O)c1sc(NC(=O)CCN2CCOCC2)c(C(=O)OCC)c1C | -25.6% (inactive) | 
15 | CCOc1ccccc1OCCCNCc1ccccc1 | -1.61% (inactive) | 
16 | COc1ccc(C(=O)NC2=NCCS2)c(OC)c1 |  | 11.2 µM (active)
17 | COc1cc(C(=O)NCc2ccncc2)cc(Br)c1OCc1ccccc1 | 18.5% (inactive) | 
18 | O=C(NNS(=O)(=O)Cc1ccccc1)c1ccc([N+](=O)[O-])cc1 | 1.09% (inactive) | 
19 | CC(=O)NS(=O)(=O)c1ccc(N/C(N)=N/c2nc(C)cc(C)n2)cc1 | -13.8% (inactive) | 
20 | Cc1ccnc(NS(=O)(=O)c2ccc(NC(=O)c3ccc(S(=O)(=O)N4CCOCC4)cc3)cc2)n1 | 1.69% (inactive) | 
21 | O=C(c1cccc(Cl)c1)N1CCN(Cc2ccccc2)CC1 | 5.8% (inactive) | 
22 | COc1ccccc1OCC(O)CN1CCOCC1 (configuration not stated) | 6% (inactive) | 
23 | Cc1ccc(/C=C/C(=O)Nc2ccc([N+](=O)[O-])c(NC(=O)/C=C/c3ccc(C)o3)c2)o1 | 4.73% (inactive) | 

Row | SMILES | activity change, negative = inhibition | Potency
24 | Cc1onc(C(=O)Nc2ccc3c(c2)OCO3)c1[N+](=O)[O-] | 36.5% (inactive) | 
25 | COc1ccc(C(C(=O)NCC2CCCO2)N(C(=O)Cn2nnc3ccccc32)c2ccc(NC(C)=O)cc2)cc1OC (configuration not stated) | -6.87% (inactive) | 
26 | Cc1cc(NC(=O)CN2CCCC(C)C2)n(-c2nc3ccccc3s2)n1 (configuration not stated) |  | 1.58 µM (active)
27 | N#CNC1=NCN(CCc2ccccc2)CN1 | -13.1% (inactive) | 
28 | CCCCCCn1cc(C(=O)O)c(=O)c2cc(F)c(N3CCCCC3)cc21 | -20.3% (inactive) | 
29 | O=C(NC(=O)c1ccccc1)NC(=O)c1ccccc1 | -17.4% (inactive) | 
30 | COc1cc(/C=C(\C#N)c2nc3c(s2)CC(C)CC3)ccc1O (configuration not stated) |  | 1.41 µM (active)
31 | CCc1cccc(CC)c1NC(=S)Nc1ccc2cn[nH]c2c1 | -26.6% (inactive) | 
32 | Cc1ccc(CN2CCN(c3ncccn3)CC2)c(C)c1 | 18.7% (inactive) | 
33 | COCCCNC(=S)NC(=O)c1ccccc1 |  | 12.6 µM (active)
34 | CC(C)/C=N/NC(=O)c1cc(Br)ccc1O |  | 10 µM (active)
35 | COc1ccccc1OCCNCC(O)COc1cccc2[nH]c3ccccc3c12 (configuration not stated) |  | inactive and 1 µM (active)
36 | O=C(CO/N=C/c1ccccc1OC(F)F)NC1CCCC1 | -1.76% (inactive) | 
37 | NS(=O)(=O)c1ccc(NC(=S)NC(=O)c2cccnc2)cc1 | -3.22% (inactive) | 
38 | O=c1c2ccccc2nc2n1C1(CCCCC1)Cc1ccccc1-2 | 13.3% (inactive) | 
39 | CC1CCN(C(=O)Cn2nnnc2CN2CCOCC2)CC1 | -26.6% (inactive) | 
40 | CN(C)c1ccc(/C=C2\NC(=S)N(Cc3ccccc3)C2=O)cc1 |  | 5.01 µM (active)
41 | Cc1cc(C)c2[nH]c(=O)c(CN(Cc3ccccc3)C(=S)NCCCN(C)C)cc2c1 | -4.36% (inactive) | 
42 | CCOC(=O)C1(CCOC)CCN(Cc2cc3ccccc3s2)CC1 | -12.6% (inactive) | 
43 | COc1ccc(NC(=O)CSCc2ccc([N+](=O)[O-])cc2)cc1OC | 0.586% (inactive) | 
44 | CC(C)(C)C1CCC(=NNC(=O)c2ccc(Br)o2)CC1 (configuration not stated) | -20.7% (inactive) | 
45 | COc1ccc(OC)c(CNC(=O)Cn2nc(C)c3c(C)n(-c4ccc(C)cc4)nc3c2=O)c1 | 33.3% (inactive) | 
46 | COc1cccc(C(C(=O)NC2CCCC2)N(C(=O)c2ccco2)c2cccc(C(C)=O)c2)c1OC (configuration not stated) | 27% (inactive) | 

Row | SMILES | activity change, negative = inhibition | Potency
47 | CCN1C(=S)N[C@@H](c2cccc(C(F)(F)F)c2)C(C(=O)OC)=C1C | -38.5% (inactive) | 
48 | O=C(c1ccc(CS(=O)(=O)c2ccccc2)o1)N1CCN(c2ccccc2)CC1 | 18.4% (inactive) | 
49 | COc1ccccc1-n1c(CNC(=O)c2ccccc2)nnc1SCC(=O)Nc1nnc(C)s1 | 6.05% (inactive) | 
50 | COCC(=O)Nc1c(C(=O)N2CCCC2)oc2ccccc12 | 26.7% (inactive) | 
51 | O=C(CNC(=O)c1ccccc1)NCC(=O)OCc1ccc(Cl)cc1 | 5.95% (inactive) | 
52 | O=C1CSC(=S)N1c1ccc(O)cc1 |  | 12.6 µM (active)
53 | Cc1ccc(-n2[nH]c(C)c(/C=N/NC(=O)c3cccc([N+](=O)[O-])c3)c2=O)cc1C |  | 1.12 µM (active)
54 | CCOc1ccc2nc(/N=C/c3nc(-c4ccccc4)oc3O)sc2c1 | -14.9% [at 10 µM] (inactive) | 
55 | CC1CCCCN1CCCNc1ccc(C(CC(N)=O)NC(=O)c2ccccc2)cc1[N+](=O)[O-] (configuration not stated) | -13.3% (inactive) | 
56 | COC(=O)c1ccccc1NC(=S)NC(=O)c1ccccc1F |  | 12.6 µM (active)
57 | CC(=O)c1cccc(NC(=S)N2CCN(S(C)(=O)=O)CC2)c1 | -0.8% (inactive) | 
58 | COC(=O)Cc1ccc(OCC(=O)Nc2ccc(OC(F)(F)F)cc2)cc1 | 26.2% (inactive) | 
59 | COc1cc2cc(C(=O)N/N=C/c3cccc(OC)c3OC)[nH]c2cc1OC | 21.4% (inactive) | 
60 | CC(=O)c1ccc(N2CCN(CC(O)c3ccccc3)CC2)cc1 (configuration not stated) | -14.4% (inactive) | 
61 | O=C(NN=C1CCC(=NNC(=O)c2cccnc2)CC1)c1cccnc1 | -37.9% (inactive) | 
62 | Cc1cc(Cl)ccc1OCCCC(=O)Nc1cccc(-n2cnnn2)c1 | 35% (inactive) | 
63 | CCOC(=O)N1CCN(Cc2nc3cc(NC(C)=O)ccc3n2C)CC1 | 3.25% (inactive) | 
64 | COc1ccc(CCOC(=O)CNC(=O)c2ccc(Cl)cc2Cl)cc1 | 2.81% (inactive) | 
65 | COc1ccc(/C=C(/NC(=O)c2ccccc2)C(=O)Nc2cccc(C(=O)O)c2)cc1 | -28.5% (inactive) | 
66 | Cc1ccccc1NC(=S)NNC(=O)c1cccc(Br)c1 |  | 11.2 µM (active)
67 | CSCCC(Nc1nc2ccccc2s1)C(=O)O (configuration not stated) | -22.4% (inactive) | 
